Assay outcomes as filed in PubChem BioAssay.
LmPK inhibitor: LmPK (Leishmania mexicana) enzyme inhibition | Q27686 | purified LmPK, Kinase-Glo ATP luminescence, 1 h | Potency, µM (top dose mostly 57.5 µM), usual class: inhibitors | 290,000 tested, 0.37% active | AID 1721; active means well fitted curve in the direction sought with a large enough effect; inconclusive means small, poorly fitted or top-dose-only effect, or another doubt; inactive means no such curve, though single readings can be large; an effect the other way counts as inactive or inconclusive
Target sequence (Q27686 whole entry, looked up): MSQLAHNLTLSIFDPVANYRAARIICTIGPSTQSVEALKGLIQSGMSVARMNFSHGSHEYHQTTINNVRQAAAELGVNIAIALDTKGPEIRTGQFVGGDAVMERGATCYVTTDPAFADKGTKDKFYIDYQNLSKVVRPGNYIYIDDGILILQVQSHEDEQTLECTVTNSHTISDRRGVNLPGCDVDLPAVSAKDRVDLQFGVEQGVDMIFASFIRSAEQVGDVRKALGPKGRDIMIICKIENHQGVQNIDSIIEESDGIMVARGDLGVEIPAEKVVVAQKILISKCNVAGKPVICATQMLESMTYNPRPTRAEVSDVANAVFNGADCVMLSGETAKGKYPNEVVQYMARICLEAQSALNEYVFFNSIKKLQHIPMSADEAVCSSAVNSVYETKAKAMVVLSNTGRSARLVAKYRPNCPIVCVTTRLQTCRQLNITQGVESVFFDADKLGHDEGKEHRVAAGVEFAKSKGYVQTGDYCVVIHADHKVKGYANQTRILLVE
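Purified LmPK (0.1 nM) converted ADP (0.1 mM) to ATP with PEP (0.5 mM) in imidazole buffer pH 7.2 with KCl and MgCl2, 1 h at room temperature. ATP was read by Kinase-Glo luminescence; data normalized to uninhibited and no-enzyme controls.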
TbPYK inhibitor: blocks Trypanosoma brucei pyruvate kinase. Q57TT1. TbPYK enzyme, Kinase-Glo Plus ATP luminescence, 45 min. Potency, µM (titrated, usually from 76.8 µM), usual class: inhibitors. 410,000 tested, 0.12% active. AID 624173; active means well fitted curve in the direction sought with a large enough effect; inconclusive means small, poorly fitted or top-dose-only effect, or another doubt; inactive means no such curve, though single readings can be large; an effect the other way counts as inactive or inconclusive; further: nearly all actives have a fitted effect of over 50% in size
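Assay buffer: 50 mM TEA pH 7.2, 100 mM KCl, 10 mM MgCl2, 0.05% BSA, 0.01% Tween-20. Pyruvate kinase from T. brucei plus substrate met compound, then ADP (130 uM final). Luminescence was read post 45 min RT.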
SARS PLP yeast: inhibitors of SARS-CoV papain-like protease in yeast; 330,000 tested, 0.19% active; Potency, µM (top dose mostly 32.9 µM), usual class: activators; S. cerevisiae expressing SARS-CoV PLpro, growth rescue; AID 485353; further: nearly all actives have a fitted effect of over 55% in size
Cycloheximide cs: counter-screen for Shiga toxin inhibitors: cycloheximide protein synthesis inhibition; cell reporter, cycloheximide protein synthesis inhibition counterscreen; max response, %; 300,000 tested, 12% active; AID 2314; in the data active means max response mostly above about 13%, no sharp cut-off; inactive means mostly below about 14%; further: read at 38.3 µM for the half of the compounds with a filed dose
Shiga toxin inh: blocks Shiga toxin action in Vero cells; Vero cells, Shiga toxin protein synthesis inhibition reporter; inhibition, % at 38.7 µM; 290,000 tested, 9.2% active; in the data active means inhibition mostly above about 28%, no sharp cut-off; inactive means mostly below about 43%
NS1 function inh: blocks influenza NS1 protein function; AID 2326; Potency, µM (series often up to 46.1 µM); 270,000 tested, 0.4% active; further: actives are rising curves; nearly all actives have a fitted effect of over 50% in size
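Recovery from NS1-induced slow growth read by OD600 in budding yeast switched to galactose assay medium (pH 6.0, -URA) at 1:100 dilution. Compound 23 nl per well; the matching strain lacking NS1 serves as control.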
Hits are given with their value; i = inactive; ? = inconclusive; nt = not tested or not shown. The entries come from a sample that favours hits as a whole. Unless noted, the call rests on the fitted dose curve.

SMILES	LmPK inhibitor	TbPYK inhibitor	SARS PLP yeast	Cycloheximide cs	Shiga toxin inh	NS1 function inh
O=C(CC1CCCC1)N1CCN(S(=O)(=O)c2cccc(Br)c2)CC1	nt	i	nt	nt	nt	nt
CC(C)CC(=O)NC(=S)Nc1ccc(N2CCOCC2)cc1	i	i	i	24	48	i
Cc1cc(/C=C\c2ccccc2)nc2ccccc12	i	i	i	30.3	119.5	i
CCOC(=O)c1c(C)[nH]c(C)c1S(=O)(=O)NCc1ccccc1OCC	i	i	i	i	i	i
CCCCN1C(=O)/C(=C2\SC(N3CCOCC3)=NC2=O)c2ccccc21	i	i	i	28	99	i
O=c1[nH]c(-c2cccnc2)nc2sc(-c3ccccc3)cc12	i	i	i	i	i	i
COc1cc(N=c2ssnc2Cl)cc(OC)c1	i	28.2µM	i	i	i	i
COc1ccc(N2CCCC2=O)cc1S(=O)(=O)N1CCOCC1	nt	i	nt	nt	nt	nt
CC(C)NC(=O)Cn1nc(N2CCN(c3ccccc3)CC2)ccc1=O	nt	i	nt	nt	nt	nt
CCC(=O)NCc1csc(-c2cccs2)n1	i	i	i	24.2	i	i
Cc1cc(C)nc(Nc2ccc(C)c([N+](=O)[O-])c2)n1	i	i	i	17	54	i
CC(=O)c1cccc(NC(=O)c2cnccn2)c1	i	i	i	i	i	i
Cc1ccc(NC(=O)CCn2c(=O)oc3ccccc32)c(C)c1	i	i	i	i	i	i
Cc1ccc(NC(=O)Nc2nc(-c3ccc(C)s3)cs2)cc1	i	i	i	i	i	i
CCn1c(SCC(=O)Nc2nccs2)nnc1-c1cccnc1	i	i	i	31	i	i
CC(=O)c1ccc(NC(=O)c2sc3nc(C)c(C)c(C)c3c2N)cc1	i	i	i	54	115	i
COc1ccc2nc(NCc3cccnc3)sc2c1	i	i	i	22	49	i
Cc1cc(C(=O)Cn2nc(C(=O)O)c3ccccc3c2=O)c(C)n1CC(F)(F)F	i	i	i	36.3	188.8	nt
O=C(Nc1cccc(F)c1)Nc1cnccn1	i	i	i	i	i	i
NCCCC[C@H](N)C(=O)N[C@@H](CCCN=C(N)N)C(=O)N1CCC[C@H]1C(=O)N1CCC[C@H]1C(=O)NCC(=O)N[C@@H](Cc1ccccc1)C(=O)N[C@@H](CO)C(=O)N1CCC[C@H]1C(=O)N[C@@H](Cc1ccccc1)C(=O)O	nt	nt	nt	i	i	nt
Cc1nc2ccc(C(=O)N/N=C/c3cc([N+](=O)[O-])ccc3O)cc2[nH]1	i	i	i	i	i	nt
COc1ccc(-c2csc(NC(=O)C3=COCCO3)n2)cc1OC	nt	i	i	nt	nt	nt
O=C(OCc1cc(=O)n2ccsc2n1)C1(c2ccccc2)CC1	nt	i	nt	nt	nt	nt
CC(=O)c1cccc(N(CC(=O)Nc2ccc(F)cc2F)S(C)(=O)=O)c1	i	i	nt	30	51	i
O=C(OC(C(=O)NCc1ccco1)C(OC(=O)c1ccccc1)C(=O)NCc1ccco1)c1ccccc1 (configuration not stated)	i	i	i	16.6	66.1	i
SMILES	LmPK inhibitor	TbPYK inhibitor	SARS PLP yeast	Cycloheximide cs	Shiga toxin inh	NS1 function inh
Cc1ccccc1-n1c(-c2csc(C)c2C)n[nH]c1=S	7.94µM	?	i	16.6	45.7	i
CCOc1ccccc1C(=O)Nc1cccc2cccnc12	i	i	i	20	19	i
Fc1ccc(-n2c(-c3ccc4c(c3)OCO4)n[nH]c2=S)cc1Cl	14µM	4µM	i	11	i	i
COc1ccc([C@H]2[C@H](C(=O)OC(C)(C)C)N3N=Cc4ccccc4C3C23C(=O)c2ccccc2C3=O)cc1OC (some centres not stated)	i	i	i	i	i	i
COc1cccc(-c2cc(C(=O)NCc3ccco3)no2)c1	i	i	i	50	86	i
Cc1nn(-c2ccccc2)c(Cl)c1/C=N/NC(=O)c1cccnc1	i	i	i	33	i	i
O=C(NCCc1ccccc1)c1c[nH]c2c(F)cccc2c1=O	i	i	i	23.2	28.6	i
COCCNC(=O)CN1C(=O)CCn2nc(-c3cn(C)c4ccccc34)cc21	nt	i	nt	nt	nt	nt
COc1cccc(NC(=O)CSC(N)=O)c1	i	i	i	i	35.7	?
COc1ccc(C(C(C(=O)c2cccs2)N2CCOCC2)N2CCOCC2)cc1OC (configuration not stated)	i	i	i	16	i	i
COc1ccccc1N1CCN(C(=O)c2cc3c(s2)-c2ccccc2OC3)CC1	i	i	i	i	i	i
c1ccc(COc2ccc(OCCn3cncn3)cc2)cc1	i	i	i	25	54	i
Cn1c(-c2ccc(F)cc2)cnc1SCC(=O)N1CCCc2ccccc21	i	i	i	i	i	i
Cc1ccc(NC(=S)NNC(=O)c2ccco2)cc1	i	i	i	31	66	i
Cc1cccnc1NC(=S)NCCc1ccccc1	i	i	i	37	70	i
CCN(CC)C(=O)c1ccc(NC(=O)C2=C(C)OCCS2)cc1	i	i	i	i	i	i
Nc1nc(SCC(=O)c2cc(F)ccc2F)n[nH]1	i	i	i	i	i	i
CN1CCN(CC(O)(c2ccc(Cl)cc2)c2ccc(Cl)cc2)CC1	i	i	i	i	i	nt
COc1ccccc1C(NC(=O)C1CCN(CCc2ccc(Br)cc2)CC1)c1ccccn1 (configuration not stated)	nt	i	nt	nt	nt	nt
O=C(Nc1ccc(N2CCOCC2)cc1)Nc1ccc(Cl)c(Cl)c1	i	i	i	19	i	i
CC(C)C(=O)c1cc2c(cc1NC(=O)c1ccccc1)OCCO2	i	i	i	i	i	i
CC1(c2ccccc2)NC(=O)N(CC(=O)NCc2cccc(Cl)c2)C1=O (configuration not stated)	i	i	i	i	i	i
CC(C)(C)NC(=O)CN(C(=O)C(=O)Nc1ccc2c(c1)OCCO2)C1CC1	i	i	i	i	i	i
CCOc1ccc(N(CC(=O)Nc2ccc(Br)cc2)S(C)(=O)=O)cc1	i	i	i	30	54	i
O=C(O)c1ccncc1.O=C(O)c1ccncc1.[Cl][Pt]([Cl])([Cl])[Cl]	nt	nt	nt	nt	nt	i
OC[C@@H]1CN(CCN2CCOCC2)C[C@H](n2cnc3c(N4CCCC4)ncnc32)O1	nt	i	nt	nt	nt	nt
COC(=O)[C@]12CCCCC=C1N(Cc1cccc3ccccc13)C(=O)[C@H](CC(=O)NCc1cccs1)C2	nt	i	nt	nt	nt	nt
O=C(CSc1nccn1-c1ccccc1)NO	i	i	i	i	i	nt
O=C/C=C/c1c(-c2ccccc2)cc2oc3ccccc3cc1-2	i	i	i	27	i	i
